# Rows were chosen to be rich in hits. Some 4.5% of all compounds tested hit in one or more screens of this group.
# DAX1 inh-1: DAX1 (NR0B1) inhibitors on StAR promoter, primary screen, cell-based, luminescence, SF-1 (NR5A1), full-length DAX-1; HEK293T StAR-luciferase reporter, SF-1/DAX-1 repression relief; inhibition, % at 6.8 µM; 370,000 compounds, 1.1% hits; AID 652010, 2013;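 active = inhibition above the mean over all tested compounds plus 3 SD, cut at about 3.6% in these data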;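 note: 0% = DAX-1 cells with DMSO and 100% = cells lacking DAX-1 with DMSO; higher inhibition means more luminescence from relief of DAX-1 repression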
# hcDAF-12 act: H. contortus DAF-12 nuclear receptor activators, primary screen, cell-based, luminescence, HEK293, lit1-tk-luc reporter | HEK293 hcDAF-12 lit1-tk-luc reporter; 0% DMSO, 100% Δ7-dafachronic acid | activation, % at 6.8 µM | 370,000 compounds, 1.4% hits | AID 652067, 2013;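 active = activation above the mean of all tested compounds plus 3 SD, cut at about 5.5% in these data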;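 note: 100% = response to 3 µM Δ7-dafachronic acid high control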
# GAA850 FXN act: FXN promoter activators, primary screen, cell-based, luciferase luminescence, HEK293 lucGAA850; HEK293 lucGAA850 FXN promoter luciferase reporter, 24 h; percent of 10 µM SAHA response; activation, % at 6 µM; 360,000 compounds, 0.56% hits;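 active = activation above the average of all compounds screened plus 3 SD, cutoff fixed separately per campaign, cut at about 7.5% in these data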;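 note: 0% = DMSO wells and 100% = 10 µM SAHA wells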
# hgDAF-12 ag: H. glycines DAF-12 receptor agonists, primary screen, cell-based, luminescence, HEK293, GAL4 fusion, UAS-luciferase. activation, % at 6.8 µM. HEK293 GAL4-hgDAF12 UAS-luciferase reporter, agonist luminescence; normalized to butyrate control. 370,000 compounds, 1.8% hits. AID 687014, 2013. Nuclear hormone receptor DAF-12 (Heterodera glycines), GAL4 fusion;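 active = activation above a cutoff set at the mean of all screened compounds plus 3 SD, cut at about 10% in these data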;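 note: 0% = DMSO wells and 100% = sodium butyrate wells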
# ssDAF-12 act: S. stercoralis DAF-12 nuclear receptor activators, primary screen, cell-based, luminescence, HEK293, GRIP1 co-expression, lit1-tk-luc | AID 652126, 2013 | 370,000 compounds, 1% hits | activation, % at 6.8 µM | Nuclear hormone receptor DAF-12 (Strongyloides stercoralis) | HEK293 ssDAF-12/GRIP1 lit1-tk-luc reporter; % of 3 µM dafachronic acid response;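 active = activation above the mean over all tested compounds plus 3 SD, cut at about 0.9% in these data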;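 note: 0% = DMSO-only wells and 100% = 3 µM delta7-dafachronic acid wells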
# DAX1 inh-2: DAX1 (NR0B1) inhibitors, primary screen, cell-based, HEK293, Gal4-DAX1, luciferase luminescence. HEK293 Gal4-DAX1 luciferase reporter. 340,000 compounds, 0.99% hits. inhibition, % at 6.75 µM;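 active = inhibition above the mean over all tested compounds plus 3 SD, cut at about 4.2% in these data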;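 note: 0% = DAX1-transfected cells with DMSO and 100% = empty-vector control cells with DMSO; inhibition shows as a rise in luminescence from relieved DAX1 repression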
# Target sequence (P51843 207-470 limits assumed): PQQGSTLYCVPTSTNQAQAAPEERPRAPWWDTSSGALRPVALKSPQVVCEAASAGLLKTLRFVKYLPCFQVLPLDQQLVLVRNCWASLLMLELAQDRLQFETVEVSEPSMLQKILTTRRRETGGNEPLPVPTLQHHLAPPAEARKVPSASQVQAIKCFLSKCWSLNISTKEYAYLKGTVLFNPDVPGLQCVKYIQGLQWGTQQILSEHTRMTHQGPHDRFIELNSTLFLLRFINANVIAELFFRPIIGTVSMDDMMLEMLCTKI
# * marks the source's active call; other numbers are inactive results; . = no result shown.
SMILES,DAX1 inh-1,hcDAF-12 act,GAA850 FXN act,hgDAF-12 ag,ssDAF-12 act,DAX1 inh-2
O=C(CSc1nnc(NC(=O)c2cccc(F)c2)s1)NCC1CCCO1 (stereo unspecified),-1,5,0,1,-1,1
C[C@@H]1COc2cccc(F)c2S(=O)(=O)N1C,1,-2,.,2,-1,.
COCCNc1nc2cc(-c3ccccc3OC)sc2c(=O)n1C,1,-2,3,3,-1,.
O=C(CSc1cccs1)Nc1cccc2ccccc12,2,5,8,11*,0,1
O=C(Nc1ccc(Oc2ccccc2)cc1)C1CCN(c2nnc(-n3cccc3)s2)CC1,-1,-2,.,4,-2,.
COC(=O)c1ccccc1N(C)S(=O)(=O)c1cc2c3c(c1)CCC(=O)N3CCC2,0,-1,1,-1,0,-1
CS(=O)(=O)N(CC(=O)O)c1ccc(C23CC4CC(CC(C4)C2)C3)cc1,0,0,3,-1,-2,0
CC(C)(C)c1ccc(-c2nnc(SCC(=O)Nc3ccc(S(=O)(=O)Nc4nccs4)cc3)n2Cc2ccco2)cc1,-1,-1,.,-2,-1,.
COC(C(=O)Nc1ccc(F)cc1F)c1ccccc1 (stereo unspecified),0,-2,0,-1,-1,4.2*
COC(=O)[C@H](C(C)C)N(Cc1cn(Cc2ccccc2)nn1)S(=O)(=O)c1ccc(F)cc1Br,0,-3,.,2,-2,.
O=C(CSc1nnc(-c2cccc(Cl)c2)n1Cc1ccco1)Nc1ccc2c(c1)OCO2,-2,-2,.,-1,-2,.
Cc1cc(NC(=O)CN2CC(C)OC(C)C2)n(-c2nc3ccccc3s2)n1 (stereo unspecified),.,.,1,.,.,1
Cc1ccc(S(=O)(=O)/N=C2\C=C(NS(=O)(=O)c3ccccc3)C(=O)c3ccccc32)cc1,-2,2,5,0,0,0
Cc1noc(C(=O)Nc2ccc(F)cc2F)c1Cl,0,0,1,3,0,4.2*
Cn1c2ccc(F)cc2c2ncn(CCN3CCOCC3)c(=O)c21,0,3,2,3,0,7.2*
CN(C(=O)C1CCC(=O)N(C2CC2)C1)C1CCCCC1 (stereo unspecified),0,-1,-1,-2,-1,0
N/C(=N\OC(=O)c1ccc2c(c1)OCO2)c1ccncc1,1,3,5,7,-1,5.1*
CCCCn1c(SCC(=O)NCCOC)nc2ccc(N3CCOCC3)cc2c1=O,0,-2,2,-2,-1,4.8*
COc1cccc(CN2CCN(Cc3[nH]c4ccccc4c3C)CC2CCO)c1 (stereo unspecified),0,4,-3,0,-1,1
O=C(CSc1nnc(COc2ccccc2)n1-c1ccc(Cl)cc1)Nc1ccccc1-c1ccccc1,-1,-2,.,0,-1,.
Cc1nonc1CC(=O)NC1CCCc2c1cnn2-c1ccc(F)cc1F (stereo unspecified),0,0,-1,2,-1,0
NS(=O)(=O)c1ccc(CCNC(=O)NC23CC4CC(CC(C4)C2)C3)cc1,0,-1,0,-2,-1,-1
NNc1ncnc2sc3c(c12)CCC3,1,4,5,12*,1,6.3*
Cc1ccc(C2CCN(C(=O)Nc3ccccc3)C2)cc1 (stereo unspecified),1,-1,7,6,0,2
N#Cc1ccc(C(=O)N(Cc2ccco2)c2c(N)n(Cc3ccccc3)c(=O)[nH]c2=O)cc1,0,1,0,-2,-1,0
SMILES,DAX1 inh-1,hcDAF-12 act,GAA850 FXN act,hgDAF-12 ag,ssDAF-12 act,DAX1 inh-2
CCOC(=O)c1cccc(NC(=O)c2ccc(N(C)C)cc2)c1,2,1,4,11*,-1,-3
CN(C)CC[n+]1ccc(C(=O)c2ccccc2)cc1,0,-1,2,0,0,5.1*
COc1ccc(NC(=O)Nc2ccccn2)cc1OC,1,1,3,0,1.5*,0
Cc1ccc2c(C)c(C(=O)N(C)C(C)c3ccncn3)oc2c1C (stereo unspecified),2,-1,5,0,-1,2
O=C(C1CCCN1S(=O)(=O)c1ccccc1[N+](=O)[O-])N1CCc2ccccc2C1 (stereo unspecified),0,0,.,1,-1,.
OC[C@@H]1CC[C@@H]2O[C@H](CCc3ccc(-c4ccc(F)cc4)cc3)[C@H](n3cc(C4CC4)nn3)C[C@@H]2O1,0,-1,.,0,-2,.
CCn1c(COc2cccc3cccnc23)nnc1SCC(=O)O,1,-1,-1,-1,-2,5.4*
CCCn1c(NCc2ccc(N(C)C)cc2)nc2ccccc21,1,-2,2,3,-1,0
COc1ccc(CCn2c(-c3ccccc3)nc3c(c(=O)c4ccccc4n3C)c2=O)cc1,0,5.8*,.,-2,-1,.
S=C(NC1CCCCC1)N1CCN(Cc2ccccc2Cl)CC1,-1,-2,-2,2,-2,3
CN(C)CCCNc1cc(C(C)(C)C)nc2c(-c3ccccc3)cnn12,1,2,3,8,1.3*,4.7*
N/C(Cc1cccc2ccccc12)=N\O,1,5.7*,0,2,0,0
COC(=O)[C@H](C(C)C)N(CCc1cn(Cc2ccccc2)nn1)S(=O)(=O)c1ccccc1Br,1,-2,.,-4,-1,.
COc1cc(NC(=O)C2CCCN(S(=O)(=O)c3ccccc3[N+](=O)[O-])C2)cc(OC)c1 (stereo unspecified),-1,-3,.,-4,-2,.
Cc1ccc(S(=O)(=O)N2CCCCC2)cc1NC(=O)Cc1c[nH]c2ccccc12,0,5.8*,1,-1,0,0
O=C(Nc1nc(-c2cccs2)cs1)c1ccc(Cl)s1,0,-3,2,11*,-1,0
CCc1nc(SC)[nH]c(=O)c1C,0,2,0,0,0,0
Cc1noc(C)c1S(=O)(=O)N1CCN(S(=O)(=O)c2ccccc2C#N)CC1,0,2,0,1,-1,7.8*

# Source: PubChem BioAssay
